Hits are enriched below; roughly 3.5% of the tested compounds scored in any of these assays.
Mac1 fbg enh: enhancers of human CD11b/CD18 binding to fibrinogen | activation, % at 10 µM | hit rate 0.07% among 93,000 | K562 CD11b/CD18 adhesion to fibrinogen, ATPlite luminescence | AID 1499 | P05107+P11215;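 active = 10 µM primary screen giving 50% or more activity, confirmed by 40% or more on retest at that dose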
Target sequence (P05107 whole entry, looked up, other chains not shown): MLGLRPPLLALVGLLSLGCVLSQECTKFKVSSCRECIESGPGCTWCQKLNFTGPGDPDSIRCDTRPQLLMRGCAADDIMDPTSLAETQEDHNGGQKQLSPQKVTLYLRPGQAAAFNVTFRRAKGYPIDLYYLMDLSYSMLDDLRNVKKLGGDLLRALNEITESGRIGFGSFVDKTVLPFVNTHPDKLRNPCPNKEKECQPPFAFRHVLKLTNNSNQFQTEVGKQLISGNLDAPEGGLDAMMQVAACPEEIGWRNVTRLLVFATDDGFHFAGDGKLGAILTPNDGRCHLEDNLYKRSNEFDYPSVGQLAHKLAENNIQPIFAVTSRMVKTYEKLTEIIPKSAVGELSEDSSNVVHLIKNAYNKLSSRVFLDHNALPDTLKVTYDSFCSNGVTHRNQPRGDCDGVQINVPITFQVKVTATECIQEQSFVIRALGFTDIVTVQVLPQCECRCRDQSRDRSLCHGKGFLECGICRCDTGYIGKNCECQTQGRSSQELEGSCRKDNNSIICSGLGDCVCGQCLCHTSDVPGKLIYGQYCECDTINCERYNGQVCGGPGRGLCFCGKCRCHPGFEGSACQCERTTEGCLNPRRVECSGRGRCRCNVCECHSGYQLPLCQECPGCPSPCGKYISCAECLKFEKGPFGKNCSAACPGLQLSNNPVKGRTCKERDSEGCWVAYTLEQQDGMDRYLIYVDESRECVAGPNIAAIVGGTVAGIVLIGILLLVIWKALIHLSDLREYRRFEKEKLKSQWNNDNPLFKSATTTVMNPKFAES
CD11b adhes inh: inhibitors of human CD11b/CD18 binding to fibrinogen. inhibition, % at 10 µM. hit rate 0.54% among 93,000. K562 CD11b/CD18 adhesion to fibrinogen, ATPlite luminescence; Mn2+ added to activate the integrin. P05107+P11215;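 active = primary inhibition of 50% or more at 10 µM, then 40% or more on retest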
ERa coact pot: ER-alpha (human) coactivator binding potentiation; TR-FRET ERalpha-LBD/SRC-Cy5 coactivator binding, 2 h; 100 = basal binding, no effect; coactivator binding (% of control), % at 25.6 µM; hit rate 1.3% among 86,000; AID 639; in the data active = activity above about 200%;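 also: binding measured in presence of low estradiol as agonist stimulus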
FAK blocker: inhibitors of human focal adhesion kinase. Q05397. biochemical FAK kinase activity assay. inhibition, %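 (tested at 7 µM)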. hit rate 0.84% among 97,000
ERa SRC1 inh: blocks coactivator binding to human estrogen receptor alpha | inhibition, % at 25.6 µM | TR-FRET ER-alpha LBD / SRC-1 peptide, estradiol-bound | hit rate 1.7% among 86,000 | P03372; in the data active = inhibition above about 50%
ERb coact inh: ER-beta (human) coactivator binding inhibition; Q92731; TR-FRET ER-beta LBD / SRC1-Cy5 peptide binding; receptor agonist-loaded with 1 µM estradiol; inhibition, % at 25.6 µM; hit rate 1.3% among 86,000; AID 633;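 active = compounds whose percent inhibition of the receptor-coactivator binding signal exceeds about 50% in the single-dose screen, limit read from the data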
FAK inh confirm: FAK (human) inhibition confirmed; AID 794; hit rate 28% among 750; inhibition, % at 7 µM; FAK kinase biochemical inhibition assay; shares compounds with FAK blocker
Numbers stand for hits; - = inactive; . = no result given; [ ] = another dose, or the depositor's remark. Rule as the data show it, unless noted: active = inhibition above about 19%; inactive = the rest.

SMILES	Mac1 fbg enh	CD11b adhes inh	ERa coact pot	FAK blocker	ERa SRC1 inh	ERb coact inh	FAK inh confirm
O=c1[nH]c2ccccc2cc1-c1noc(-c2cccnc2)n1	-	-	-	-	-	-	.
O=C(NCCc1ccccc1)c1ccc([N+](=O)[O-])cc1	.	.	.	-	.	.	.
N#C/C(=N\Nc1c(Cl)cccc1Cl)C(=O)NN	-	-	.	45	.	.	33
CC(=O)Oc1ccc(-c2csc(Nc3cccnc3)n2)cc1	-	-	-	20	-	-	-
O=C1Nc2ccc(NS(=O)(=O)c3cccs3)c3cccc1c23	-	-	-	42	-	-	19
Cc1cc(C)n2c(SCC(=O)Nc3c(C)n(C)n(-c4ccccc4)c3=O)nnc2n1	-	-	.	-	.	.	.
O=C(COc1ccc(S(=O)(=O)N2CCCC2)cc1)NCCC1=CCCCC1	-	-	-	23	-	-	-
O=C(Cn1c(=O)n(Cc2ccco2)c(=O)c2c3c(sc21)CCCCC3)Nc1ccccc1	-	-	-	32	73	80	-
Cc1nn2c(c1-c1ccccc1)NC1=C(C(=O)CCC1)C2c1ccccc1 (stereo not given)	.	.	-	25	-	-	22
Clc1ccc2[nH]cc(-c3nnnn3-c3ccccc3)c2c1	.	.	.	33	.	.	20
CCN1CCCC1CNc1ncnc2c1[nH]c1ccc(Cl)cc12 (stereo not given)	-	-	-	21	-	-	-
O=C1Nc2ccc(S(=O)(=O)NCc3ccco3)c3cccc1c23	.	.	-	19	-	58[fluorescence artefact?]	-
O=C(Cn1c(=O)n(Cc2ccco2)c(=O)c2c3c(sc21)CCCCC3)c1ccccc1	.	.	-	30	66	-	-
Clc1ccc(-c2n[nH]c3c2CCC3)cc1Cl	-	-	-	28	-	-	-
COC(=O)c1ccccc1NC(=O)c1cccc(COc2ccccc2Cl)c1	-	-	.	23	.	.	-
CC1CCCCN1C(=O)CSc1ccc(-c2ccc(F)cc2)nn1 (stereo not given)	-	-	-	26	-	-	-
CC1=NN(C(=O)Cc2ccc([N+](=O)[O-])cc2)C(O)(c2cccnc2)C1 (stereo not given)	-	-	.	-	.	.	.
Cc1c(O)c(CN2CCCC2)cc2c1oc(=O)c1ccccc12	-	-	-	40	-	-	-
COC(=O)c1ccc(Cl)c(NC(C)=O)c1	-	-	.	-	.	.	.
Nc1c(C(=O)Nc2nc3ccccc3s2)sc2nc(-c3cccs3)ccc12	-	-	.	49	.	.	27
Nc1c(C(=O)Nc2ccccc2)sc2nc(-c3ccco3)ccc12	-	-	-	26	69[fluorescence artefact?]	58[fluorescence artefact?]	-
CCn1c(Oc2ccc(Oc3ncc(Cl)cc3Cl)cc2)nc2c1c(=O)n(C)c(=O)n2C	.	.	-	.	-	-	.
COc1ccc2c(c1)[nH]c1c(N3CCN(Cc4ccc5c(c4)OCO5)CC3)ncnc12	-	83	.	25	.	.	-
CC1CCN(S(=O)(=O)c2ccc(NC(=O)Cn3nnc(-c4ccccc4F)n3)cc2)CC1	-	-	-	19	86[fluorescence artefact?]	62[fluorescence artefact?]	-
C(=C\c1ccco1)/C=N/n1cnnc1	-	-	-	.	-	-	.
SMILES	Mac1 fbg enh	CD11b adhes inh	ERa coact pot	FAK blocker	ERa SRC1 inh	ERb coact inh	FAK inh confirm
Cc1c(C(=O)OCC2CCCO2)[nH]c2c1C(=O)CC(c1ccco1)C2 (stereo not given)	-	-	-	26	54	50[fluorescence artefact?]	-
C=CCn1c(SCCC)nc2sc3c(c2c1=O)CCc1ccccc1-3	-	-	.	.	.	.	.
Fc1cccc(Nc2nc3ccccc3n3nnnc23)c1	-	-	-	-	-	-	.
Cc1nn(CC(=O)Nc2ccc3c(c2)oc2ccccc23)c(=O)c2ccccc12	-	-	-	29	81[fluorescence artefact?]	51[fluorescence artefact?]	-
Cc1ccc(-c2c3c(nc4sc(C(N)=O)c(N)c24)CCC3)cc1	.	.	-	22	-	-	-
CCCc1nnc2n1N=C(c1ccc(OC)c(OC)c1)CS2	.	.	-	-	-	-	.
CCCNC(=O)c1ccc(N(Cc2ccccc2)S(C)(=O)=O)cc1	-	-	-	-	-	-	.
CN1CCN(C(=O)C(Cc2ccccc2)NS(=O)(=O)c2ccc3c(c2)CCC(=O)N3)CC1 (stereo not given)	-	-	-	-	-	-	.
O=C1CCCN1CCCNc1ncnc2c1[nH]c1ccc(Cl)cc12	-	-	-	29	-	-	-
COC(=O)c1cn(-c2ccccc2)nc1C(=O)OC	-	-	-	.	-	-	.
Cc1c(Cl)cccc1N=Cc1ccc([N+](=O)[O-])s1	.	.	.	25	.	.	-
Cc1noc(C)c1C(=O)NCc1ccco1	.	.	-	-	-	-	.
CC(C)(C)c1nc2ccccc2c2nnc(SCC(=O)Nc3nc4ccccc4s3)n12	.	.	.	23	.	.	-
Cc1cc(C)n(-c2nc(Nc3ccccc3)nc(-n3nc(C)cc3C)n2)n1	-	-	248	26	63[fluorescence artefact?]	55[fluorescence artefact?]	-
COc1ccc(C(=O)NCCCn2ccnc2)cc1	-	-	-	-	-	-	.
CC1C[C@@]2(NC(=O)NC2=O)C(C)CN1C (stereo not given in full)	.	.	.	-	.	.	.
COc1ccc(OC)c(NS(=O)(=O)Cc2ccccc2)c1	-	-	.	46	.	.	32
COc1ccc(N/N=C(/C#N)S(=O)(=O)c2nsc(C)c2C#N)cc1	-	-	-	-	-	-	.
Oc1oc(-c2ccccc2)nc1C=Nc1ccccc1	.	.	-	-	-	-	.
Cc1c(C(=O)OCC(C)C)[nH]c2c1C(=O)CC(c1ccco1)C2 (stereo not given)	-	-	-	-	-	-	.
Nc1nnnn1/N=C/c1ccccc1OCc1ccc(Cl)cc1Cl	-	-	.	29	.	.	-
CNC(=O)Cn1nc(C)c2ccccc2c1=O	-	-	-	-	-	-	.
c1ccc(-c2nc(NCc3cccnc3)c3ccccc3n2)cc1	-	-	.	-	.	.	.
COc1ccc(-c2ccc(SCC(=O)N3CCCC3)nn2)cc1OC	-	-	-	-	-	-	.
O=C(CSc1nnc(COc2cccc3cccnc23)o1)N1CCc2ccccc21	-	-	-	20	-	-	-
SMILES	Mac1 fbg enh	CD11b adhes inh	ERa coact pot	FAK blocker	ERa SRC1 inh	ERb coact inh	FAK inh confirm
CCc1nnc2sc(-c3ccc(NC(=O)c4ccco4)cc3)nn12	.	.	-	-	-	-	.
CC(=O)Nc1cc(OC(C)=O)c2nonc2c1OC(C)=O	-	59	.	57	.	.	-
Cc1cc(C)n(-c2nc3ccccc3c(=O)n2OC2CCCCC2)n1	-	-	-	-	-	-	.
COc1ccccc1C(CC(=O)Nc1nccs1)c1ccco1 (stereo not given)	-	-	-	-	-	-	.
CC(=O)Nc1ccc(N=Cc2nc(-c3ccc(C)cc3)oc2O)cc1	-	-	-	24	81	51	-
COc1ccc(CCNC(=O)CN(C2CCCCC2)S(C)(=O)=O)cc1OC	-	-	-	20	-	-	-
C=CCOC(=O)c1[nH]c2c(c1C)C(=O)CC(c1ccco1)C2 (stereo not given)	-	-	-	.	-	-	.
